Reference: the supplement of paper PMC4709259
Structures can show the parent of a compound that is named as a salt. ± gives the standard deviation.

These compounds were tested on Jurkat (assay: cell count relative to DMSO control (fraction of control); higher = more cells (less growth inhibition)). Settings: 48 h.

SMILES | cell count
CN[C@@H]1[C@H](O)[C@H](NC)[C@H]2O[C@@]3(O)C(=O)C[C@@H](C)O[C@H]3O[C@@H]2[C@H]1O [Spectinomycin·HCl Pentahydrate] (concentration: 25 µM) | 0.941 ± 0.16
CN[C@H](CC(C)C)C(=O)N[C@H]1C(=O)N[C@@H](CC(N)=O)C(=O)N[C@H]2C(=O)N[C@H]3C(=O)N[C@H](C(=O)N[C@H](C(=O)O)c4cc(O)cc(O)c4-c4cc3ccc4O)[C@H](O)c3ccc(c(Cl)c3)Oc3cc2cc(c3O[C@@H]2O[C@H](CO)[C@@H](O)[C@H](O)[C@H]2O[C@H]2C[C@](C)(N)[C@H](O)[C@H](C)O2)Oc2ccc(cc2Cl)[C@H]1O [Vancomycin·HCl] (concentration: 25 µM) | 1.19 ± 0.13
Nc1c(CC(=O)O)cccc1C(=O)c1ccc(Br)cc1 [Bromfenac] (concentration: 25 µM) | 1.05 ± 0.05
CNCC[C@@H](Oc1ccccc1C)c1ccccc1 [Atomoxetine·HCl] (concentration: 25 µM) | 0.81 ± 0.12
c1ccc2c(c1)CCCC2C1=NCCN1 (centres undefined) [Tetrahydrozoline·HCl] (concentration: 25 µM) | 1.16 ± 0.094
CNCCC(Oc1ccc(C(F)(F)F)cc1)c1ccccc1 (centres undefined) [Fluoxetine·HCl] (concentration: 25 µM) | 0.68 ± 0.14
CN1CCC(=C2c3ccccc3CC(=O)c3sccc32)CC1 [Ketotifen Fumarate] (concentration: 25 µM) | 0.856 ± 0.071
CNCC[C@H](Oc1cccc2ccccc12)c1cccs1 [Duloxetine·HCl] (concentration: 25 µM) | 0.353 ± 0.073
CN1CCC[C@H]1c1cccnc1 [Nicotine] (concentration: 25 µM) | 0.561 ± 0.18
CCCN1CCCC[C@H]1C(=O)Nc1c(C)cccc1C [Ropivacaine·HCl Monohydrate] (concentration: 25 µM) | 0.995 ± 0.057
CCCCC(C)(O)C/C=C/[C@H]1[C@H](O)CC(=O)[C@@H]1CCCCCCC(=O)OC (mixture of isomers) [Misoprostol] (concentration: 25 µM) | 0.702 ± 0.08
CS(=O)(=O)CCNCc1ccc(-c2ccc3ncnc(Nc4ccc(OCc5cccc(F)c5)c(Cl)c4)c3c2)o1 [Lapatinib Ditosylate] (concentration: 25 µM) | 0.911 ± 0.14
CC1(C)S[C@@H]2[C@H](NC(=O)COc3ccccc3)C(=O)N2[C@H]1C(=O)O [Penicillin V Potassium] (concentration: 25 µM) | 1.09 ± 0.09
Fc1ccc([C@@H]2CCNC[C@H]2COc2ccc3c(c2)OCO3)cc1 [Paroxetine·HCl] (concentration: 2.5 µM) | 0.24 ± 0.057
CN1CC(=O)N2[C@H](c3ccc4c(c3)OCO4)c3[nH]c4ccccc4c3C[C@@H]2C1=O [Tadalafil] (concentration: 25 µM) | 0.413 ± 0.12
C=CC1=C(C(=O)O)N2C(=O)[C@@H](NC(=O)/C(=N\OCC(=O)O)c3csc(N)n3)[C@H]2SC1 [Cefixime] (concentration: 25 µM) | 0.846 ± 0.069
CNC(=O)c1cnn(-c2nc(N)c3ncn([C@@H]4O[C@H](CO)[C@@H](O)[C@H]4O)c3n2)c1 [Regadenoson] (concentration: 25 µM) | 0.883 ± 0.11
CN1C(=O)CC(C)(c2ccccc2)C1=O (centres undefined) [Methsuximide] (concentration: 25 µM) | 0.752 ± 0.068
C=CC1=C(C(=O)O)N2C(=O)[C@@H](NC(=O)/C(=N\O)c3csc(N)n3)[C@H]2SC1 [Cefdinir] (concentration: 25 µM) | 0.765 ± 0.12
CC(C)(C#N)c1cc(Cn2cncn2)cc(C(C)(C)C#N)c1 [Anastrozole] (concentration: 25 µM) | 0.933 ± 0.054

SMILES | cell count
COCC1=C(C(=O)OC(C)OC(=O)OC(C)C)N2C(=O)[C@@H](NC(=O)/C(=N\OC)c3csc(N)n3)[C@H]2SC1 (some centres undefined) [Cefpodoxime Proxetil] (concentration: 25 µM) | 0.872 ± 0.045
COC(=O)C1=C(C)NC(C)=C(C(=O)OC(C)C)C1c1cccc2nonc12 (centres undefined) [Isradipine] (concentration: 25 µM) | 1.13 ± 0.13
O=C(O)COCCN1CCN([C@H](c2ccccc2)c2ccc(Cl)cc2)CC1 [Levocetirizine Dihydrochloride] (concentration: 25 µM) | 0.91 ± 0.068
CN[C@@H]1[C@H](O[C@H]2[C@H](O[C@H]3[C@H](O)[C@@H](O)[C@H](N=C(N)N)[C@@H](O)[C@@H]3N=C(N)N)O[C@@H](C)[C@]2(O)C=O)O[C@@H](CO)[C@H](O)[C@H]1O [Streptomycin Sulfate] (concentration: 25 µM) | 0.791 ± 0.011
CCOc1ccccc1OCCN[C@H](C)Cc1ccc(OC)c(S(N)(=O)=O)c1 [Tamsulosin·HCl] (concentration: 25 µM) | 0.808 ± 0.079
CN1CCCC(n2nc(Cc3ccc(Cl)cc3)c3ccccc3c2=O)CC1 (centres undefined) [Azelastine·HCl] (concentration: 25 µM) | 0.457 ± 0.02
CC[C@]1(O)C[C@H]2CN(CCc3c([nH]c4ccccc34)[C@@](C(=O)OC)(c3cc4c(cc3OC)N(C=O)[C@H]3[C@@](O)(C(=O)OC)[C@H](OC(C)=O)[C@]5(CC)C=CCN6CC[C@]43[C@@H]65)C2)C1 [Vincristine Sulfate] (concentration: 25 nM) | 0.083 ± 0.066
NS(=O)(=O)Cc1noc2ccccc12 [Zonisamide] (concentration: 25 µM) | 0.561 ± 0.25
COc1ccc2[nH]c([S+]([O-])Cc3ncc(C)c(OC)c3C)nc2c1 (centres undefined) [Omeprazole] (concentration: 25 µM) | 0.946 ± 0.083
CS(=O)(=O)OCCCCOS(C)(=O)=O [Busulfan] (concentration: 25 µM) | 0.343 ± 0.046
CCCc1nc(C)c2c(=O)nc(-c3cc(S(=O)(=O)N4CCN(CC)CC4)ccc3OCC)[nH]n12 [Vardenafil] (concentration: 25 µM) | 0.646 ± 0.099
COc1ccc2[nH]c([S@@+]([O-])Cc3ncc(C)c(OC)c3C)nc2c1 [Esomeprazole Potassium] (concentration: 25 µM) | 0.868 ± 0.081
CNC[C@H](O)c1ccc(O)c(O)c1 [Epinephrine (L-(-)-Epinephrine-(+)-Bitartrate)] (concentration: 25 µM) | 0.855 ± 0.14
CC(C)NCC(O)c1cc(O)cc(O)c1 (centres undefined) [Metaproterenol Hemisulfate (Orciprenaline)] (concentration: 25 µM) | 0.895 ± 0.04
CCOC(=O)[C@H](CCc1ccccc1)N[C@@H](C)C(=O)N1CCC[C@H]1C(=O)O [Enalapril] (concentration: 25 µM) | 0.733 ± 0.042
CCn1cc(C(=O)O)c(=O)c2cc(F)c(N3CCNCC3)cc21 [Norfloxacin] (concentration: 25 µM) | 0.982 ± 0.014
C#C[C@]1(O)CC[C@H]2[C@@H]3CCC4=Cc5oncc5C[C@]4(C)[C@H]3CC[C@@]21C [Danazol] (concentration: 25 µM) | 0.92 ± 0.08
NCCCC(O)(P(=O)(O)O)P(=O)(O)O [Alendronate·Na Trihydrate] (concentration: 25 µM) | 0.282 ± 0.11
COCCc1ccc(OCC(O)CNC(C)C)cc1 (centres undefined) [Metoprolol Tartrate] (concentration: 25 µM) | 1.02 ± 0.11
